Source: PubChem BioAssay (Tox21)
“And” between values parts separate entries of the source, which are not always exact repeats. Equal values may be shown once. Records with an inconclusive call do not appear. Where a call stands in place of a potency, no number is given. The source holds several records for some structures; these can differ, active in one and inactive in another. The source made the active and inactive calls. Calls follow the shape of the dose curve; as a rule, active = well fitted curve in the direction sought with a large enough effect in the repeat runs; inconclusive = weak or mixed curves; inactive = no such curve, though single readings can be large; an effect the other way counts as inactive or inconclusive.

Experiments:
[1] = Human pregnane X receptor (PXR) small molecule agonists, qHTS cell viability counter screen (AID 1346977); also: nearly all actives have a fitted effect of over 50% in size; also: potency is read from the fitted curve at half-maximal effect
In short: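 Viability counter screen: CellTiter-Fluor signal in PXR-Luc HepG2 cells, 24hr compound exposure, 37C, 5% CO2.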

[2] = Caspase-3/7 induction in HepG2 cells by small molecules, qHTS assay (AID 1346978); also: nearly all actives have a fitted effect of over 15% in size
In short: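 Wild-type HepG2 cells, 2,000/well, settled 5 hr at 37 C and 5% CO2, then compound-treated for 17 hr; caspase-3/7 activity read by luminescent Caspase-Glo 3/7 after 30 min at room temperature.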

[3] = Caspase-3/7 induction in CHO-K1 cells by small molecules, qHTS cell viability counter screen (AID 1346979); also: nearly all actives have a fitted effect of over 35% in size; also: potency is read from the fitted curve at half-maximal effect
In short: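 Viability readout by fluorescence (CellTiter-Fluor) on wild-type CHO-K1 cells exposed for 16hr at 37C and 5% CO2 to compounds delivered in DMSO; reagent incubated 1hr before reading.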

[4] = Caspase-3/7 induction in CHO-K1 cells by small molecules, qHTS assay (AID 1346980); also: nearly all actives have a fitted effect of over 15% in size
In short: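 Wild-type CHO-K1 cells exposed to compounds for 17hr at 37 C, 5% CO2. Caspase-3/7 activity then measured by Caspase-Glo 3/7 luminescence after 30min at room temperature.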

[5] = Caspase-3/7 induction in HepG2 cells by small molecules, qHTS cell viability counter screen (AID 1346981); also: nearly all actives have a fitted effect of over 30% in size; also: potency is read from the fitted curve at half-maximal effect
In short: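 CellTiter-Fluor fluorescence measured viability in the same wells used for Caspase-Glo 3/7. HepG2 (wild type) at 2,000 cells/well were pre-incubated 5 hr, dosed, and given reagent at 16 hr, with 1 hr further at 37C.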

[6] = molecular target: Nuclear receptor subfamily 1 group I member 2 (Homo sapiens) (UniProt O75469); assay: Human pregnane X receptor (PXR) small molecule agonists, qHTS assay (AID 1346982); also: nearly all actives have a fitted effect of over 35% in size; also: potency is read from the fitted curve at half-maximal effect
Chain of Nuclear receptor subfamily 1 group I member 2 (Homo sapiens) (O75469 whole entry, looked up): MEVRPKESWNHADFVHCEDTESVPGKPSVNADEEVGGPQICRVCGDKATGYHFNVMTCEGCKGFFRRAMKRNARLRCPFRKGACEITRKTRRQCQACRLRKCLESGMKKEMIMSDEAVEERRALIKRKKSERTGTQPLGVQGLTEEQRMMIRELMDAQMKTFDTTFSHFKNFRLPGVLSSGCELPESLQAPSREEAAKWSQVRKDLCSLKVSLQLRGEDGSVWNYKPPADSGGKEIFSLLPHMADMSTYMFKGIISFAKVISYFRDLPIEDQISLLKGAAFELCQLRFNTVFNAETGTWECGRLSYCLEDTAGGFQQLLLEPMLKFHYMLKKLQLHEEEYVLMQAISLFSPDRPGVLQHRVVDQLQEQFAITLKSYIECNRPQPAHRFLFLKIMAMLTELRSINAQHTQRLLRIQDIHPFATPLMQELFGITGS
In short: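 Agonist mode: luminescence from ONE-Glo after 24 h compound exposure at 37C in HepG2 cells carrying hPXR-responsive CYP3A4 luciferase, plated in charcoal-stripped serum medium 5 h beforehand.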

[7] = molecular target: Cytochrome P450 2D6 (Homo sapiens) (UniProt P10635); assay: Cytochrome P450 Family 2 Subfamily D Member 6 (CYP2D6) small molecule antagonists: luciferase reporter qHTS assay (AID 1671196); also: nearly all actives have a fitted effect of over 50% in size; also: potency is read from the fitted curve at half-maximal effect
Chain of Cytochrome P450 2D6 (Homo sapiens) (P10635 whole entry, looked up): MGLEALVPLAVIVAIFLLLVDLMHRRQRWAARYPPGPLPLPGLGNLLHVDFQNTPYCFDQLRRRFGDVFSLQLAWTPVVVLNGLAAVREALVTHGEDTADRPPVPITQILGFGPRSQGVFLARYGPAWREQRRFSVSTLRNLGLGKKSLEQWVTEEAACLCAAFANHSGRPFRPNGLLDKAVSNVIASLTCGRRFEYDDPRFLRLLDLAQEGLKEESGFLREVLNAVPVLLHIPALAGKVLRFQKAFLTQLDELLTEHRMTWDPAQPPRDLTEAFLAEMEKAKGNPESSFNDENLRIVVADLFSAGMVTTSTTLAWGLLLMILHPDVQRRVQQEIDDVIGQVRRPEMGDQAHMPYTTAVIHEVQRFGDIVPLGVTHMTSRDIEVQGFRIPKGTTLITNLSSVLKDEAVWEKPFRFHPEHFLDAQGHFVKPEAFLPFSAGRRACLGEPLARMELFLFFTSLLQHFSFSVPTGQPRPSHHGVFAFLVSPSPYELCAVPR
In short: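 CYP2D6 activity was followed as luminescence from its luciferin product after a 1 h NADPH-driven reaction at room temperature. Enzyme-substrate mix and compound were pre-incubated for 10 min, and the signal was read 20 min after adding detection reagent.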

[8] = molecular target: Cytochrome P450 2C19 (Homo sapiens) (UniProt P33261); assay: Cytochrome P450 Family 2 Subfamily C Member 19 (CYP2C19) small molecule antagonists: luciferase reporter qHTS assay (AID 1671197); also: nearly all actives have a fitted effect of over 65% in size; also: potency is read from the fitted curve at half-maximal effect
Chain of Cytochrome P450 2C19 (Homo sapiens) (P33261 whole entry, looked up): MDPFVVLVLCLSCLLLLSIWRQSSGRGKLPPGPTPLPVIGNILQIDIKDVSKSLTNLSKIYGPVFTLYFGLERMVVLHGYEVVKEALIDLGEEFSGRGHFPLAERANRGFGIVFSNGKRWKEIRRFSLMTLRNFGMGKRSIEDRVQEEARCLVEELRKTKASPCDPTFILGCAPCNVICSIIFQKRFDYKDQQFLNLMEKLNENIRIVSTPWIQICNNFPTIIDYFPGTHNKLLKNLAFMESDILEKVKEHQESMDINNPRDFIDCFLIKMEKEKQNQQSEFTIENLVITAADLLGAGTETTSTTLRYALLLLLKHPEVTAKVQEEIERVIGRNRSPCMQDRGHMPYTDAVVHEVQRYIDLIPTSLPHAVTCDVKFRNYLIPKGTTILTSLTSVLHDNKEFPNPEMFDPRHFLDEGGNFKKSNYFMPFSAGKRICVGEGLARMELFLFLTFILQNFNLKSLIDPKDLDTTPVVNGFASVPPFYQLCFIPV
In short: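 First, compounds are pinned into enzyme-substrate mix and held 10 min at room temperature. Second, NADPH regeneration solution is added and plates incubate 1 h at 37C. Third, detection reagent is added and luminescence read after 20 min.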

[9] = molecular target: Cytochrome P450 2C9 (Homo sapiens) (UniProt P11712); assay: Cytochrome P450 Family 2 Subfamily C Member 9 (CYP2C9) small molecule antagonists: luciferase reporter qHTS assay (AID 1671198); also: nearly all actives have a fitted effect of over 50% in size; also: potency is read from the fitted curve at half-maximal effect
Chain of Cytochrome P450 2C9 (Homo sapiens) (P11712 whole entry, looked up): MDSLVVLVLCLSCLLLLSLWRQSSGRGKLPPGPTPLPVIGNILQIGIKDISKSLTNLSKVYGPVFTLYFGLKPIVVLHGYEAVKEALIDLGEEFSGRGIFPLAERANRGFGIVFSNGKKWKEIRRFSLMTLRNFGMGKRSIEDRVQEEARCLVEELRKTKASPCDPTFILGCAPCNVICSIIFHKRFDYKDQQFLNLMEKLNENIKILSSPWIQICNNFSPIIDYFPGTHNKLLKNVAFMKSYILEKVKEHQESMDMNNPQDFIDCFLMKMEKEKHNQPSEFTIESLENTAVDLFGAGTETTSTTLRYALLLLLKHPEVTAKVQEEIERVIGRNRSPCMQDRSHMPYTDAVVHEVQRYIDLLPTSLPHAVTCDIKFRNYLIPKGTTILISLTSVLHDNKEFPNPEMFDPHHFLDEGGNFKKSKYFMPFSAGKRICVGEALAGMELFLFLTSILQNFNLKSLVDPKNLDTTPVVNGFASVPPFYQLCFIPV
In short: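 P450-Glo proluciferin substrate with CYP2C9 enzyme; 10 min RT preincubation, then NADPH regeneration 1 h at 37C; luciferin detection reagent 20 min RT, luminescence in relative luminescence units.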

[10] = molecular target: Cytochrome P450 1A2 (Homo sapiens) (UniProt P05177); assay: Cytochrome P450 Family 1 Subfamily A Member 2 (CYP1A2) small molecule antagonists: luciferase reporter qHTS assay (AID 1671199); also: nearly all actives have a fitted effect of over 50% in size; also: potency is read from the fitted curve at half-maximal effect
Chain of Cytochrome P450 1A2 (Homo sapiens) (P05177 whole entry, looked up): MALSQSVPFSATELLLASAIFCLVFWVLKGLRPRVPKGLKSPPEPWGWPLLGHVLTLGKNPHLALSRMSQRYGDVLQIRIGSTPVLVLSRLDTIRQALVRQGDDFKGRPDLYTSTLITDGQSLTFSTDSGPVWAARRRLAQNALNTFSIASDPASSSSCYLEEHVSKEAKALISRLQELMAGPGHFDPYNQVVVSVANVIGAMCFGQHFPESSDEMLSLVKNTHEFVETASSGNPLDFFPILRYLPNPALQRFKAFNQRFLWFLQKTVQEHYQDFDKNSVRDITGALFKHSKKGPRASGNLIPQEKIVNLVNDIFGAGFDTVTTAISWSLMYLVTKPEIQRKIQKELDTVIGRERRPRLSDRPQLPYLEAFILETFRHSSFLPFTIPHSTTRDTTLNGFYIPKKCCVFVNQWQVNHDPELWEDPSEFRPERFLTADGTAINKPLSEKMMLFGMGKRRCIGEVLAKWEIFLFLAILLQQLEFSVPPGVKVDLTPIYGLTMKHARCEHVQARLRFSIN
In short: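 Luminescence from luciferin formed by CYP1A2 from a proluciferin substrate, read 20 min after detection reagent. Compound was pre-incubated 10 min with enzyme-substrate, and reaction started with NADPH regeneration solution for 1 h at room temperature; furafylline control.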

[11] = molecular target: Voltage-gated inwardly rectifying potassium channel KCNH2 (Homo sapiens) (UniProt Q12809); assay: Human Ether-a-go-go-Related Gene (hERG) channel small molecule antagonists: fluorescence cell-based qHTS assay (AID 1671200)
Chain of Voltage-gated inwardly rectifying potassium channel KCNH2 (Homo sapiens) (Q12809 whole entry, looked up): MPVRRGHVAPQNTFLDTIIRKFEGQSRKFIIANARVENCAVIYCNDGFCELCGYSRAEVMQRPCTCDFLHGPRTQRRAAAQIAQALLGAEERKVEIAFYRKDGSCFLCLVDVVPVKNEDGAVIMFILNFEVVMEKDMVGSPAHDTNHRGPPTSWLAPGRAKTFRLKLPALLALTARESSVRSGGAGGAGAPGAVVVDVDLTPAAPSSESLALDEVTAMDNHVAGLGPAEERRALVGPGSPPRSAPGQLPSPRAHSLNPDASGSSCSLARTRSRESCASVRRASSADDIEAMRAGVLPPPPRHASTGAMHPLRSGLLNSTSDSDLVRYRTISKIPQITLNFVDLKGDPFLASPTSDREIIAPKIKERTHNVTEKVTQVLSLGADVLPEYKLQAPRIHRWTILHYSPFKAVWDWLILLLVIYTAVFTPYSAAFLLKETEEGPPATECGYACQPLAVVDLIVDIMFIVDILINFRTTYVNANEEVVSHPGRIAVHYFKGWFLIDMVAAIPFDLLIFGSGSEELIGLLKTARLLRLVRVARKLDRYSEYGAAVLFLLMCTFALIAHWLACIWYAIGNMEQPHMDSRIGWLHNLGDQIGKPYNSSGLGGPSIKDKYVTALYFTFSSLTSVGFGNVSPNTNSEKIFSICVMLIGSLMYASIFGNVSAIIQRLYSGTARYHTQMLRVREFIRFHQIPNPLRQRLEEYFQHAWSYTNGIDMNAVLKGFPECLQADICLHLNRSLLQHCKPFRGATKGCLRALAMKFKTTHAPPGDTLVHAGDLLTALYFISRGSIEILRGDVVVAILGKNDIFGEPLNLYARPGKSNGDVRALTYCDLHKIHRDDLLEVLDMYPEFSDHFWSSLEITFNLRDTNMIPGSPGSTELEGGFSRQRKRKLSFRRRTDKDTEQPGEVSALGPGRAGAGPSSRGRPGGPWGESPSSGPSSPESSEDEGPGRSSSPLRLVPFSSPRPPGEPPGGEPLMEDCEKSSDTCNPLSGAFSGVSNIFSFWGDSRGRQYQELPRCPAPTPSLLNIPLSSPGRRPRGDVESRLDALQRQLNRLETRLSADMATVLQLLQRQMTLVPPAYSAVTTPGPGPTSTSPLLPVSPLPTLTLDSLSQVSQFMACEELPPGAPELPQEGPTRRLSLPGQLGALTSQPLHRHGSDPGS
In short: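 Thallium served as the potassium surrogate; its influx into dye-loaded U2OS cells carrying the channel was measured by fluorescence over 2 min.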

[12] = molecular target: Cytochrome P450 3A4 (Homo sapiens) (UniProt P08684); assay: Cytochrome P450 Family 3 Subfamily A Member 4 (CYP3A4) small molecule antagonists: luciferase reporter qHTS assay (AID 1671201); also: nearly all actives have a fitted effect of over 50% in size; also: potency is read from the fitted curve at half-maximal effect
Chain of Cytochrome P450 3A4 (Homo sapiens) (P08684 whole entry, looked up): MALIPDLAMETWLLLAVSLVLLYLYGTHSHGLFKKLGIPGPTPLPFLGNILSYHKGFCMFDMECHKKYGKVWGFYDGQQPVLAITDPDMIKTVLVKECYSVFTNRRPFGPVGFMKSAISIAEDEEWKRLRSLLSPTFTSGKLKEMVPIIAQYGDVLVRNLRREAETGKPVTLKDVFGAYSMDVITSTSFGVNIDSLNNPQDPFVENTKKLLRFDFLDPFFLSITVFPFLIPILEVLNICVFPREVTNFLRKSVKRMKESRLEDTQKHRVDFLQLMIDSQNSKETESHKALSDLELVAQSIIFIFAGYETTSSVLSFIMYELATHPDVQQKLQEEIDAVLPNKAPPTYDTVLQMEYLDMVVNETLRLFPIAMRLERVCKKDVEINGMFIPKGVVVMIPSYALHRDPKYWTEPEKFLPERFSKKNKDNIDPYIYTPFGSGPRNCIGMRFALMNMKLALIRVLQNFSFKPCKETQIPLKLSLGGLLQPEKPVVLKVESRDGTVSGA
In short: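 Relative luminescence units after 20 min with luciferin detection reagent served as read-out. Beforehand, CYP3A4 turned over a proluciferin substrate for 1 h at room temperature with NADPH regeneration, following 10 min compound preincubation.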

[13] = molecular target: Nuclear receptor subfamily 1 group I member 2 (Rattus norvegicus) (UniProt Q9R1A7); assay: Rat pregnane X receptor (rPXR) activation by small molecules, qHTS assay (AID 1346983); settings: rPXR luciferase reporter cells, One-Glo luminescence, 24 h; stronger effect = higher value; also: nearly all actives have a fitted effect of over 20% in size
Chain of Nuclear receptor subfamily 1 group I member 2 (Rattus norvegicus) (Q9R1A7 whole entry, looked up): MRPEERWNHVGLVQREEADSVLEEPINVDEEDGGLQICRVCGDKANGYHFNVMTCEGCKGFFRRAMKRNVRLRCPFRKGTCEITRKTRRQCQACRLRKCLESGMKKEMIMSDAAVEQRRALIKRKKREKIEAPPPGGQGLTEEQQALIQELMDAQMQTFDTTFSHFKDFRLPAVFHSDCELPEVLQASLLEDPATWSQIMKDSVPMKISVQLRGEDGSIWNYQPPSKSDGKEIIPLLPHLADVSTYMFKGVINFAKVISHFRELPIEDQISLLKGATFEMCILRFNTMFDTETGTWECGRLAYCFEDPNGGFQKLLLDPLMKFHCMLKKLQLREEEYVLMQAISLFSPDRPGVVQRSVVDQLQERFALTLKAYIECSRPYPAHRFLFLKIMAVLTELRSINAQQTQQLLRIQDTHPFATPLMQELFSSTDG
In short: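 Cell-based rPXR activation assay: rPXR cells, 2,000 per well, rested 5hr at 37 C, then exposed to compounds in DMSO for 24 hr at 37 C. Luciferase activity read by One-Glo luminescence after 30 min at room temperature.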

[14] = molecular target: Nuclear receptor subfamily 1 group I member 2 (Homo sapiens) (UniProt O75469); assay: CYP3A4 induction through human pregnane X receptor (PXR) by small molecules, qHTS assay (AID 1346984); also: nearly all actives have a fitted effect of over 40% in size
In short: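 Read-out is luminescence after One-Glo addition, following a 3 hr, 37C incubation with Luciferin-IPA CYP3A4 substrate (3uM final). Before that, compounds were on DPX-2 cells (HepG2 co-transfected with PXR element plus CYP3A4-promoter luciferase) for 24 hr at 37C.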

[15] = molecular target: Nuclear receptor subfamily 1 group I member 2 (Homo sapiens) (UniProt O75469); assay: Human pregnane X receptor (PXR) activation by small molecules, qHTS assay (AID 1346985); also: nearly all actives have a fitted effect of over 40% in size
In short: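 DPX-2 cells (HepG2 co-transfected with a PXR response element and a CYP3A4-promoter luciferase construct) were seeded at 2,000 per well, rested 5 hr at 37C, then exposed to DMSO-dissolved compounds for 24 hr. Activation was read as luciferase luminescence.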

| SMILES | Potency [1] | Potency [2] | Potency [3] | outcome [4] | Potency [5] | Potency [6] | Potency [7] | Potency [8] | Potency [9] | Potency [10] | Potency [11] | Potency [12] | max activation [13] | Potency [14] | outcome [15] |
| --- | --- | --- | --- | --- | --- | --- | --- | --- | --- | --- | --- | --- | --- | --- | --- |
| C=C(C)CNCC | inactive | inactive | inactive | inactive | inactive | inactive | 31.2 µM (active) and inactive | inactive | inactive | inactive | inactive | inactive | – | – | – |
| CC(C)=CCl | inactive | inactive | inactive | inactive | inactive | inactive | 10.1 µM (active) and inactive | inactive | inactive | – | inactive | inactive | – | – | – |
| Clc1ccccn1 | inactive | inactive | inactive | inactive | inactive | inactive | inactive | inactive | inactive | inactive | inactive | inactive | – | – | – |
| COCCOC(=O)c1ccccc1C(=O)OCCOC | inactive | inactive | inactive | inactive | inactive | inactive | inactive | 22.6 µM (active) and 25.2 µM (active) | – | 22.6 µM (active) and 35.6 µM (active) | inactive | inactive | – | – | – |
| CC(C)CC(C)O (stereo unspecified) | inactive | inactive | inactive | inactive | inactive | inactive | inactive | inactive | inactive and 31.7 µM (active) | – | inactive | inactive | – | – | – |
| CC(=O)OCc1ccccc1 | inactive | inactive | inactive | inactive | inactive | inactive | inactive | inactive | inactive | – | inactive | inactive | – | – | – |
| CC1(C)S[C@@H]2[C@H](NC(=O)COc3ccccc3)C(=O)N2[C@H]1C(=O)O | inactive | inactive | inactive | inactive | inactive | inactive | – | inactive | – | – | inactive | – | – | – | – |
| O=C(O)Cn1c(=O)n(Cc2ccc(Br)cc2F)c(=O)c2ccc(Cl)cc21 | inactive | inactive | – | inactive | – | – | inactive | inactive | 31.7 µM (active) and 15.5 µM (active) | – | inactive | inactive | – | – | – |
| OCc1cccc(Oc2ccccc2)c1 | inactive | inactive | inactive | inactive | inactive | – | 28.7 µM (active) | 10.2 µM (active) and 22.4 µM (active) | 56.4 µM (active) | 20.3 µM (active) and 39.9 µM (active) | inactive | inactive | – | – | – |
| CN(C)CCOC(=O)COc1ccc(Cl)cc1 | inactive | inactive | – | inactive | inactive | inactive | 35.5 µM (active) and 30.9 µM (active) | – | inactive | – | inactive | inactive | -3.66% (inactive) | inactive | inactive |
| Cc1ccc2ncccc2c1 | inactive | inactive | inactive | inactive | inactive | inactive | inactive | inactive | – | 39.9 µM (active) and inactive | inactive | inactive | – | – | – |
| CCCCOC(=O)c1ccc(N)cc1 | inactive | inactive | inactive | inactive | inactive | 53.8 µM (active) and 23.7 µM (active) | – | – | – | – | inactive | – | – | – | – |
| C=Cc1ccc(C)cc1 | inactive | inactive | inactive | inactive | inactive | inactive | inactive | inactive | inactive | – | inactive | inactive | – | – | – |
| CC(CCO)CC(C)(C)C (stereo unspecified) | inactive | inactive | inactive | inactive | inactive | inactive | inactive | inactive and 79.6 µM (active) | – | inactive | inactive | inactive | – | – | – |
| CN(C)c1ccc(Cc2ccc(N(C)C)cc2)cc1 | inactive | inactive | – | inactive | inactive | 30.8 µM (active) and 43.3 µM (active) | 40.1 µM (active) | 179 nM (active) and 356 nM (active) | 12.7 µM (active) and 31.7 µM (active) | 2.26 µM (active) and 5.03 µM (active) | – | 35.7 µM (active) and 15.9 µM (active) | – | – | – |
| C=CCc1ccc(OC)c(OC)c1 | inactive | inactive | inactive | inactive | inactive | inactive | inactive | inactive | – | – | inactive | inactive | – | – | – |
| O=S(=O)(O)c1ccc(N=Nc2c(O)ccc3cc(S(=O)(=O)O)ccc23)cc1 | 39.8 µM (active) and 30.6 µM (active) | inactive | 54.7 µM (active) and 27.3 µM (active) | inactive | 54.7 µM (active) and 30.6 µM (active) | inactive | 31.8 µM (active) | 71.3 µM (active) | – | 40.1 µM (active) | inactive | inactive | – | – | – |
| c1ccc(Oc2ccccc2)cc1 | inactive | inactive | inactive | inactive | inactive | inactive | – | inactive | inactive | inactive | inactive | inactive | – | – | – |
| O=[N+]([O-])c1ccc2nc[nH]c2c1 | inactive | inactive | inactive | inactive | inactive | inactive | inactive | inactive | – | 36.3 µM (active) and 39.9 µM (active) | inactive | inactive | – | – | – |
| COc1ccc(C)cc1N | inactive | inactive | inactive | inactive | inactive | inactive | 24.3 µM (active) and 25.2 µM (active) | 38.6 µM (active) and 35.6 µM (active) | – | 28.3 µM (active) | inactive | 6.86 µM (active) and 20 µM (active) | – | – | – |
